# Results taken from publication PMC7862700, “An all-to-all approach to the identification of sequence-specific readers for epigenetic DNA modifications on cytosine”.
# Columns and labels:
# Assay in all cases: DAPPL (digital affinity profiling via proximity ligation, sequencing); 10 mM Tris-HCl pH 7.5, 50 mM NaCl, 1 mM DTT, 4% glycerol, room temperature, 30 min; GST-TFs on glutathione beads, 16-mer random dsDNA library, 0.1% formaldehyde crosslink after washing; high values mean tight binding
# FEV = target: T1, FEV (Homo sapiens, UniProt Q99581 1-238); details: protein: recombinant; tags: N-terminal GST; dsDNA, one strand shown
# T1 sequence: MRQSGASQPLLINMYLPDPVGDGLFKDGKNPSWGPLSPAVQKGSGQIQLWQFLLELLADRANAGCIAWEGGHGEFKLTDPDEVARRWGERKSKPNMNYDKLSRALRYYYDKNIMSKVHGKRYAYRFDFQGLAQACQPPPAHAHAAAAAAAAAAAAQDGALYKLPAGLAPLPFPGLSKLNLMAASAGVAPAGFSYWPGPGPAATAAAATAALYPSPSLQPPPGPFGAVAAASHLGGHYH
# How it was run: (§1)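 GST fusions of human transcription factors were expressed in yeast and captured with glutathione beads. Once given DNA barcodes and pooled alongside a tag-only sample, they were incubated for 30 min at room temperature with 200 nmole of a random double-stranded 16-mer DNA library in Tris/NaCl/DTT/glycerol buffer, then washed, crosslinked (0.1% formaldehyde), proximity-ligated, PCR-amplified and sequenced on an Illumina NextSeq500. The binding signal of each hexamer is its read frequency for a factor divided by its frequency for the tag-only sample.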
# ETV5 = ETV5 (Homo sapiens, UniProt P41161 1-510); details: protein: recombinant; tags: N-terminal GST; dsDNA, one strand shown
# ETV5, sequence (P41161 whole entry): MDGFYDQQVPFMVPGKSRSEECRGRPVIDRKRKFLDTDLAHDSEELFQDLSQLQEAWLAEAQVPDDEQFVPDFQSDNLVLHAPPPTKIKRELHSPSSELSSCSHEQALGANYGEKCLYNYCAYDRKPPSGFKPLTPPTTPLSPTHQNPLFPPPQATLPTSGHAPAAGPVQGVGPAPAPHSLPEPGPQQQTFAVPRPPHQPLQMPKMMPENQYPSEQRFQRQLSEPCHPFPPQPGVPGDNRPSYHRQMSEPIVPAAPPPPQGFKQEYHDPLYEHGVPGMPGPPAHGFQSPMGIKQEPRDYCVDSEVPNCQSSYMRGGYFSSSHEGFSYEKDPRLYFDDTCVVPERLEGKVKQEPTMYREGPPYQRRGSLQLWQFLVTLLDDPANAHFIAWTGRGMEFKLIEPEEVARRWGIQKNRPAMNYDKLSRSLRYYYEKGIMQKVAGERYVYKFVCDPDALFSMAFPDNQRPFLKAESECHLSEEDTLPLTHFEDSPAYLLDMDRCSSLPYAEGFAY
# How it was run: as §1
# HSF1 = HSF1 (Homo sapiens, UniProt Q00613 1-529); details: protein: recombinant; tags: N-terminal GST; chain copies: 3; dsDNA, one strand shown
# HSF1, sequence (Q00613 whole entry): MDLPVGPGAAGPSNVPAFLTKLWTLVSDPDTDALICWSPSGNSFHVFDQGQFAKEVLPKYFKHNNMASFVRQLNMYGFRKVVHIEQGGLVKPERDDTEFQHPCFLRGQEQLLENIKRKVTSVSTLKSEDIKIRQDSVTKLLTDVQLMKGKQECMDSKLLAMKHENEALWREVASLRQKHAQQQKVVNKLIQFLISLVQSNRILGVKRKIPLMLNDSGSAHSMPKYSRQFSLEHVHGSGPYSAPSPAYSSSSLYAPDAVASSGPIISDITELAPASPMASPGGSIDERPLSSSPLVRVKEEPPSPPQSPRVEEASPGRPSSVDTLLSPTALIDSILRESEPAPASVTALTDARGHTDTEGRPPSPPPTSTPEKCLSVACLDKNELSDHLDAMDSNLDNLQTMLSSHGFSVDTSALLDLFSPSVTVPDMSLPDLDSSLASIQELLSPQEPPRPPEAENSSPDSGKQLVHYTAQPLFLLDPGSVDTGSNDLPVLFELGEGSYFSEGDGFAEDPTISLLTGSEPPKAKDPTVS
# How it was run: as §1
# SPIC = target: T2, SPIC (Homo sapiens, UniProt Q8N5J4 1-248); details: protein: recombinant; tags: N-terminal GST; dsDNA, one strand shown
# T2 sequence: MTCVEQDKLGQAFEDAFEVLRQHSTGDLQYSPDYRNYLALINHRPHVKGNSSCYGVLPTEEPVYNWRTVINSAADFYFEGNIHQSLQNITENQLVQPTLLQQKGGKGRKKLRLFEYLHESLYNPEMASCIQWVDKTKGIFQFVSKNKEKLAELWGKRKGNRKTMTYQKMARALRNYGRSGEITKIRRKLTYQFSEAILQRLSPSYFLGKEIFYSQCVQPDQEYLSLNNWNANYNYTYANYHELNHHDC
# How it was run: as §1
# ELF4 = ELF4 (Homo sapiens, UniProt Q99607 1-663); details: protein: recombinant; tags: N-terminal GST; dsDNA, one strand shown
# ELF4, sequence (Q99607 whole entry): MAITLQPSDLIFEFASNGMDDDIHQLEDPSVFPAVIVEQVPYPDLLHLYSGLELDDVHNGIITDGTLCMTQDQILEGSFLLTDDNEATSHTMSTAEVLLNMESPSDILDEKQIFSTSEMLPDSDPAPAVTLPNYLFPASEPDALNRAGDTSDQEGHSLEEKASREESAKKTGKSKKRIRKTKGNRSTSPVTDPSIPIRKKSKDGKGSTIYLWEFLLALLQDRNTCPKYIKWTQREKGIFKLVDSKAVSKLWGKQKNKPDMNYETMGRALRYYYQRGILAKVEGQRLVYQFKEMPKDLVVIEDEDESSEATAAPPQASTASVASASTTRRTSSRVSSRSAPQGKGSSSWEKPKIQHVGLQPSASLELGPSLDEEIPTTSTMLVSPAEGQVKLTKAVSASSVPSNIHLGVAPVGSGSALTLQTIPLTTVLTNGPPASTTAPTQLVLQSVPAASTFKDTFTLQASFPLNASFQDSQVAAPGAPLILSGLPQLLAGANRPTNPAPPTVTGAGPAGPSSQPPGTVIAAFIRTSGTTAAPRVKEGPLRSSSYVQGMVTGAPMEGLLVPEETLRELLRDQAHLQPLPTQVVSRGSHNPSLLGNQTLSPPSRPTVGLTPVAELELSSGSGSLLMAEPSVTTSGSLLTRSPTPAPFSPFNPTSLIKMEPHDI
# How it was run: as §1
# ELK4 = target: T3, ELK4 (Homo sapiens, UniProt P28324-2 1-405); details: protein: recombinant; tags: N-terminal GST; dsDNA, one strand shown
# T3 sequence: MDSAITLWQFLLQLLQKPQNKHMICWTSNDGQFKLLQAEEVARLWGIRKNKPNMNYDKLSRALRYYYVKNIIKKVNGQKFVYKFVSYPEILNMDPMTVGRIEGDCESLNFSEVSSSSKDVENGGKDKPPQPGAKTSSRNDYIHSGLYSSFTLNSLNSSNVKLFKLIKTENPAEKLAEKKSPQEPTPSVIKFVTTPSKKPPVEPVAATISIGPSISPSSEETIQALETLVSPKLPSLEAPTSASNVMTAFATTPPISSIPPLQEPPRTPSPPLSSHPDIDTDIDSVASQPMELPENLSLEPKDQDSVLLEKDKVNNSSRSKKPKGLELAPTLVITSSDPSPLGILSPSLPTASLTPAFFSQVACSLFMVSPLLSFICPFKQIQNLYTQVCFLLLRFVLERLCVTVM
# How it was run: as §1
# ETV2 = target: T4, ETV2 (Homo sapiens, UniProt O00321 1-342); details: protein: recombinant; tags: N-terminal GST; dsDNA, one strand shown
# T4 sequence: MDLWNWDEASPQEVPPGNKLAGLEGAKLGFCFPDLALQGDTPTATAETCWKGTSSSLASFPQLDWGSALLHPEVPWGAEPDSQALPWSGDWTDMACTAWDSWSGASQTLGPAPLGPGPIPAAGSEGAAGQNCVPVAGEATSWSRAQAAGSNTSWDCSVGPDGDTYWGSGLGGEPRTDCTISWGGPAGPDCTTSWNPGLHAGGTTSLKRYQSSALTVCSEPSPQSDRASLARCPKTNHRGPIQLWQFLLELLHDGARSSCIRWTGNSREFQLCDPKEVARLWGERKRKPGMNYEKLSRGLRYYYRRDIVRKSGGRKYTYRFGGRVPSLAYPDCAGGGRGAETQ
# How it was run: as §1
# ELF3 = target: T5, ELF3 (Homo sapiens, UniProt P78545 1-371); details: protein: recombinant; tags: N-terminal GST; dsDNA, one strand shown
# T5 sequence: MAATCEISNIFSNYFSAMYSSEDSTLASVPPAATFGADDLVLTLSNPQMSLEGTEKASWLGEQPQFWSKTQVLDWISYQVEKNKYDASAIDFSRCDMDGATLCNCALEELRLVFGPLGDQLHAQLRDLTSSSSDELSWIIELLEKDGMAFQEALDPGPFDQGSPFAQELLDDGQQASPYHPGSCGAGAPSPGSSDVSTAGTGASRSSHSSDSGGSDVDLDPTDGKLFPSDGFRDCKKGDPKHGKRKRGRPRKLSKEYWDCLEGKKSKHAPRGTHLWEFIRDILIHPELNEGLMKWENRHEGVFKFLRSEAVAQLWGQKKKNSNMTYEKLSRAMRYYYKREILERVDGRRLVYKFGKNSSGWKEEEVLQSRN
# How it was run: as §1
# CRX = CRX (Homo sapiens, UniProt O43186 1-299); details: protein: recombinant; tags: N-terminal GST; dsDNA, one strand shown
# CRX, sequence (O43186 whole entry): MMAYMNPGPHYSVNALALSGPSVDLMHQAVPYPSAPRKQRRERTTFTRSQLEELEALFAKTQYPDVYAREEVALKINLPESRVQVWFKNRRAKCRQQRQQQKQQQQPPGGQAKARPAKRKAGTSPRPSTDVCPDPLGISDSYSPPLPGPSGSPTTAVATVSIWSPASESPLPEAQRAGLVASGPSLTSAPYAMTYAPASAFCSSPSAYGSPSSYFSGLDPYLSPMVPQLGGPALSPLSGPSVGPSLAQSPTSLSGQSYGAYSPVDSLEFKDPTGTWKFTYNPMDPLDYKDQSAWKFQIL
# How it was run: as §1
# ETV1 = ETV1 (Homo sapiens, UniProt P50549 1-477); details: protein: recombinant; tags: N-terminal GST; dsDNA, one strand shown
# ETV1, sequence (P50549 whole entry): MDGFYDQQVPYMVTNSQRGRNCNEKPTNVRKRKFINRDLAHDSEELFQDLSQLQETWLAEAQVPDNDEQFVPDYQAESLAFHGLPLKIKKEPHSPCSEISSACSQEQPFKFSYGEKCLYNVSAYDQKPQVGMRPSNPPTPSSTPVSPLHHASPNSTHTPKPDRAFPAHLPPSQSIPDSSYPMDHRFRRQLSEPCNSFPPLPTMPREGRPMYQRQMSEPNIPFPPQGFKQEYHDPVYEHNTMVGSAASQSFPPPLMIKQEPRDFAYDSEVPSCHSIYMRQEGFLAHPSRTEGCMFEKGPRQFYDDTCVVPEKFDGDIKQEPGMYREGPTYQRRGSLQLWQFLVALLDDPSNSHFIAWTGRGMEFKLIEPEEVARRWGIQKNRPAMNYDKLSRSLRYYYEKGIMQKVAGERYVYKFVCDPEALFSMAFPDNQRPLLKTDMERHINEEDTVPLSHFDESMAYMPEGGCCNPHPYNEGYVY
# How it was run: as §1
# ERF = target: T6, ERF (Homo sapiens, UniProt P50548 1-548); details: protein: recombinant; tags: N-terminal GST; dsDNA, one strand shown
# T6 sequence: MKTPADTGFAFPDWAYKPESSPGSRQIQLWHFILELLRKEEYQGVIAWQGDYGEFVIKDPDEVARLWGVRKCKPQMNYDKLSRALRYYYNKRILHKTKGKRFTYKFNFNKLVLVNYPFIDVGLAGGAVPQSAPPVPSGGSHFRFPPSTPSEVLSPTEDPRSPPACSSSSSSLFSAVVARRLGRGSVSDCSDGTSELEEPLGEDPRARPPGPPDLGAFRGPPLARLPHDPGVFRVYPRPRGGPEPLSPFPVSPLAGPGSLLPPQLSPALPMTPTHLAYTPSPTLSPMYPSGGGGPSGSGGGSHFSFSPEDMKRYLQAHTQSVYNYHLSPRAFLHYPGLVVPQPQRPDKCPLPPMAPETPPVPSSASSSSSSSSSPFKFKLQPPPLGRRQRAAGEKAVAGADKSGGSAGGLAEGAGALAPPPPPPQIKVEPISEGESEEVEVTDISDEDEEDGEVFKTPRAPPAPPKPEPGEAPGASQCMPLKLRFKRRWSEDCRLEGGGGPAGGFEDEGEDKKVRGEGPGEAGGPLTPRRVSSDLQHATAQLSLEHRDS
# How it was run: as §1
# ETV3L = target: T7, ETV3L (Homo sapiens, UniProt Q6ZN32 1-361); details: protein: recombinant; tags: N-terminal GST; dsDNA, one strand shown
# T7 sequence: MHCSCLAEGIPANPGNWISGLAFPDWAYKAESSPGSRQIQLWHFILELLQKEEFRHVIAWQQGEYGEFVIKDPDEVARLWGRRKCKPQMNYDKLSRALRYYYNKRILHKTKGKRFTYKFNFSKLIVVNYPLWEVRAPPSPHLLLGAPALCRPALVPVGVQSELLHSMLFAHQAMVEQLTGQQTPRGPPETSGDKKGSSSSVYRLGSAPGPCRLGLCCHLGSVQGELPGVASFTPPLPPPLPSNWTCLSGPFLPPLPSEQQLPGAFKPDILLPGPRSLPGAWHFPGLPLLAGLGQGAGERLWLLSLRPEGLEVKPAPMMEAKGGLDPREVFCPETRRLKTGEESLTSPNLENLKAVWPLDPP
# How it was run: as §1
# ETS2 = target: T8, ETS2 (Homo sapiens, UniProt P15036 1-469); details: protein: recombinant; tags: N-terminal GST; dsDNA, one strand shown
# T8 sequence: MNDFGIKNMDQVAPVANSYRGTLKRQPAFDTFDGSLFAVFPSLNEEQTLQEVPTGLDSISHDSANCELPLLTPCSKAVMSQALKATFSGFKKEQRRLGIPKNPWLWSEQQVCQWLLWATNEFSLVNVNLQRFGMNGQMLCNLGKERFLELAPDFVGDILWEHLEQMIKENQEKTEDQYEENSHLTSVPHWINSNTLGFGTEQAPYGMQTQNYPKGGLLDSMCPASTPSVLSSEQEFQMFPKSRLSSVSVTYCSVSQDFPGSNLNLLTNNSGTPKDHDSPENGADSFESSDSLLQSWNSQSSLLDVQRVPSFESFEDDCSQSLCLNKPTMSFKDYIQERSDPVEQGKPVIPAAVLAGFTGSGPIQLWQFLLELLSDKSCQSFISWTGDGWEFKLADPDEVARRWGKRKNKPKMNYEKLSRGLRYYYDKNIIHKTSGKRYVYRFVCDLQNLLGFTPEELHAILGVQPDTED
# How it was run: as §1
# SPDEF = target: T9, SPDEF (Homo sapiens, UniProt O95238 1-335); details: protein: recombinant; tags: N-terminal GST; dsDNA, one strand shown
# T9 sequence: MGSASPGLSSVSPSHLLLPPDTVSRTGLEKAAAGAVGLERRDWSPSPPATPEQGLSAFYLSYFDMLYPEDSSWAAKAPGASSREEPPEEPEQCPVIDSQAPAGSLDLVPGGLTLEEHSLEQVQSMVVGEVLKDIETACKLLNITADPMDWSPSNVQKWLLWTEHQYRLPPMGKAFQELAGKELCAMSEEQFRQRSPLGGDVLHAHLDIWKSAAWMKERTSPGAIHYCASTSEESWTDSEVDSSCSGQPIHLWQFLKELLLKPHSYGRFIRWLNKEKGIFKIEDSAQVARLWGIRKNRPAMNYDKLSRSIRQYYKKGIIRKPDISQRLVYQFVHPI
# How it was run: as §1
# ETV7 = target: T10, ETV7 (Homo sapiens, UniProt Q9Y603 1-341); details: protein: recombinant; tags: N-terminal GST; dsDNA, one strand shown
# T10 sequence: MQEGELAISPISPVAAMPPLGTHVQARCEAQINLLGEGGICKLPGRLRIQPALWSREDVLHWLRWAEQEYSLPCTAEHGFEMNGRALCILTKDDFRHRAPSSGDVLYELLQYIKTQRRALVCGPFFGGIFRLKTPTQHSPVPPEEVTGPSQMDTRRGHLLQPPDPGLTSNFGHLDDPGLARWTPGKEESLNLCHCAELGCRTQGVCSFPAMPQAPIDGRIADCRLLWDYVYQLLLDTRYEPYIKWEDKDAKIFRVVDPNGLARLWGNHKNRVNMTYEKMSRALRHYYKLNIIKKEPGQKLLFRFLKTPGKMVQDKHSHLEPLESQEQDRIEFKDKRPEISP
# How it was run: as §1
# ELF5 = target: T11, ELF5 (Homo sapiens, UniProt Q9UKW6-2 1-255); details: protein: recombinant; tags: N-terminal GST; dsDNA, one strand shown
# T11 sequence: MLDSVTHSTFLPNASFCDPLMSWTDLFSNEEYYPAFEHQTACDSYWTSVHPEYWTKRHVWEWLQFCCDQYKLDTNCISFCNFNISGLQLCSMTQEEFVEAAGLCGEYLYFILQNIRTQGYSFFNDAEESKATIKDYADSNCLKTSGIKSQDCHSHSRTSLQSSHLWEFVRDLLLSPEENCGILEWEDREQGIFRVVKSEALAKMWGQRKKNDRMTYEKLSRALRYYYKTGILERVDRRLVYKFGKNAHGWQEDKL
# How it was run: as §1
# ETV3 = target: T12, ETV3 (Homo sapiens, UniProt P41162-2 1-143); details: protein: recombinant; tags: N-terminal GST; dsDNA, one strand shown
# T12 sequence: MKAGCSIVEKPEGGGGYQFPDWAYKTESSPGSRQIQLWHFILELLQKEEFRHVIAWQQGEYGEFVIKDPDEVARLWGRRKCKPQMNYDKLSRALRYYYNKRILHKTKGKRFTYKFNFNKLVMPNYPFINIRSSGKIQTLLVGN
# How it was run: as §1
# ETV6 = ETV6 (Homo sapiens, UniProt P41212 1-452); details: protein: recombinant; tags: N-terminal GST; dsDNA, one strand shown
# ETV6, sequence (P41212 whole entry): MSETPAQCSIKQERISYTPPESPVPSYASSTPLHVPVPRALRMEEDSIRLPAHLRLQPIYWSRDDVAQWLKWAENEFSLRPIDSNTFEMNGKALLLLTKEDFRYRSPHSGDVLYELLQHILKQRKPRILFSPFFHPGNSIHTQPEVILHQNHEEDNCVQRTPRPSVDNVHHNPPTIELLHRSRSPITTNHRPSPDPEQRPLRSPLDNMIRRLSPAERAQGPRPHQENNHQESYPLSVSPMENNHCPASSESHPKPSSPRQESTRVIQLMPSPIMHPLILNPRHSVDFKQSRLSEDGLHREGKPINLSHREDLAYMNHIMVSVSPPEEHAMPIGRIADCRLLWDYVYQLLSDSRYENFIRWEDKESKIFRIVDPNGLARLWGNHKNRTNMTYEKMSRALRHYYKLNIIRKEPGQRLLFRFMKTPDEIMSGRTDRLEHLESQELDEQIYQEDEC
# How it was run: as §1
sequence,measurement,setting,value
TCAAAC,binding signal,FEV,"1.21 fold enrichment (6-mer frequency, TF over GST control)"
same,binding signal,ETV5,"1.17 fold enrichment (6-mer frequency, TF over GST control)"
same,binding signal,HSF1,"1.03 fold enrichment (6-mer frequency, TF over GST control)"
same,binding signal,SPIC,"1.19 fold enrichment (6-mer frequency, TF over GST control)"
same,binding signal,ELF4,"1.21 fold enrichment (6-mer frequency, TF over GST control)"
same,binding signal,ELK4,"1.28 fold enrichment (6-mer frequency, TF over GST control)"
same,binding signal,ETV2,"1.3 fold enrichment (6-mer frequency, TF over GST control)"
same,binding signal,ELF3,"1.24 fold enrichment (6-mer frequency, TF over GST control)"
same,binding signal,CRX,"1.14 fold enrichment (6-mer frequency, TF over GST control)"
same,binding signal,ETV1,"1.29 fold enrichment (6-mer frequency, TF over GST control)"
same,binding signal,ERF,"1.18 fold enrichment (6-mer frequency, TF over GST control)"
same,binding signal,ETV3L,"1.09 fold enrichment (6-mer frequency, TF over GST control)"
same,binding signal,ETS2,"1.19 fold enrichment (6-mer frequency, TF over GST control)"
same,binding signal,SPDEF,"1.15 fold enrichment (6-mer frequency, TF over GST control)"
same,binding signal,ETV7,"1.11 fold enrichment (6-mer frequency, TF over GST control)"
same,binding signal,ELF5,"1.12 fold enrichment (6-mer frequency, TF over GST control)"
same,binding signal,ETV3,"1.21 fold enrichment (6-mer frequency, TF over GST control)"
same,binding signal,ETV6,"1.19 fold enrichment (6-mer frequency, TF over GST control)"
